Experimental data taken from PubChem BioAssay AID743360 (Molecular Libraries Program, Specialized Chemistry Center, …, 2014).
A number with no mark means an inactive call. Activity calls are given as the source filed them.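 The calls were made as follows: active = calcium retention capacity relative to untreated control above about 1.1 ratio (limit read from the data); inactive = the rest.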

Assay: mtPTP inhibition via calcium retention, dose response, biochemical, dry powder samples, uHTS hits, Calcium Green-5N (AID 743360)
Settings: isolated mitochondria, Ca retention capacity

Row | Compound | CRC/CRC0 ratio at 12.5 uM (higher = more inhibition)
1 | O=C(Nc1ccc(CCN2CCCCC2)cc1)c1cccc(OCc2ccccc2)c1 | 3.04 (active)
2 | O=S(=O)(Nc1ccc(CN2CCCCC2)cc1)c1ccc(F)c(Cl)c1 | 1.07
3 | O=C(Nc1cccc(F)c1)c1cc(-c2cccc(O)c2)on1 | 2.24 (active)
4 | O=C(Nc1cc(Cl)ccc1Cl)c1cc(-c2cccc(O)c2)on1 | 4.67 (active)
5 | O=C(Nc1cccc(Cl)c1)c1cc(-c2ccccc2)on1 | > 1
6 | CN1CCN(Cc2ccc(NS(=O)(=O)c3ccc(F)c(Cl)c3)cc2)CC1 | 1.07
7 | O=C(Nc1cc(Cl)cc(Cl)c1)c1cc(-c2cccc(O)c2)on1 | 12.1 (active)
8 | COc1ccc(Cl)cc1C(=O)Nc1ccc(CCN2CCCCC2)cc1 | 1.51 (active)
9 | O=S(=O)(Nc1ccc(CCN2CCCCC2)cc1)c1cccc(Cl)c1 | 1.12 (active)
10 | COc1ccc(Cl)cc1C(=O)Nc1ccc(CCN2CCOCC2)cc1 | 1.23 (active)
11 | O=C(Nc1ccc(CN2CCCCC2)cc1)c1ccc(Cl)c(OCc2ccccc2)c1 | 21.3 (active)
12 | COc1ccccc1C(=O)Nc1ccc(CN2CCCCC2)cc1 | 1.05
13 | COc1ccc(Cl)c(C(=O)Nc2ccc(CCN3CCN(C)CC3)cc2)c1 | > 1
14 | O=C(Nc1ccccc1C(F)(F)F)c1cc(-c2ccccc2)on1 | > 1
15 | CN1CCN(c2ccc(NC(=O)c3ccc(OCc4ccccc4)cc3)cc2)CC1 | 1.08
16 | COc1ccc(C(=O)CCN2CCCC(C)C2)cc1 (configuration not stated) | 1.07
17 | CN1CCN(c2ccc(NS(=O)(=O)c3cccc(Cl)c3)cc2)CC1 | 1.05
